Source: PubChem BioAssay AID720566 (Broad Institute, 2013)
Measured potencies and affinities stand elsewhere. Calls of active or inactive are those of the source.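 Rule for the calls: active = in all runs, an absorbance decrease of 25% or more of the average positive control decrease; inconclusive = runs conflict, with both active and inactive results; inactive = all runs inactive, opposite-direction effects included.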

Target: Protein disulfide-isomerase A6 (Homo sapiens) (UniProt Q15084)
Test: reduced insulin turbidity driven by ERp5 (PDIA6) – biochemical, absorbance 650 nm, cherry-picked samples, dose response (AID 720566);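 note: negative values mean less insulin aggregation so ERp5 inhibition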
Settings: Recombinant ERp5 insulin aggregation; series mostly up to 35 µM

Sequence of Protein disulfide-isomerase A6 (Homo sapiens) (Q15084 whole entry, looked up): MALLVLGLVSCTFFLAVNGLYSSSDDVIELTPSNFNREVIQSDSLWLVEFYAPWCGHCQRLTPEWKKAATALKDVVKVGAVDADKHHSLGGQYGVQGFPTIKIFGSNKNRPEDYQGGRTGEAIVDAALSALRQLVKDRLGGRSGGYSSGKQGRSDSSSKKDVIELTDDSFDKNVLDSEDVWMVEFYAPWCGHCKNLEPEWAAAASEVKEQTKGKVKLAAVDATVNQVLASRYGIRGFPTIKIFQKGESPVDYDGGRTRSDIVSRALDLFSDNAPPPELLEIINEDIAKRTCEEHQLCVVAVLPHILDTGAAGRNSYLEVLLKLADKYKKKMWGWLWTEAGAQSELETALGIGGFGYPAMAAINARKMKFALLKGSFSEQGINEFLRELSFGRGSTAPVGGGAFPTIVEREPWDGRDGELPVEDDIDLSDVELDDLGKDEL

Row | SMILES | outcome
1 | C[C@H](CO)N1C[C@H](C)[C@@H](CN(C)C(=O)Oc2ccc3ccccc3c2)OCc2cn(nn2)CCCC1=O | inactive
2 | COc1ccc(C#Cc2ccc([C@H]3[C@H](CO)N4CCCCN(C(=O)Cc5cccnc5)C[C@@H]34)cc2)cc1 | inactive
3 | Cc1cc(OCC(=O)NCc2ccc(S(N)(=O)=O)cc2)c2c3c(c(=O)oc2c1)CCC3 | inactive
4 | CCn1nc(/C=C/c2ccccc2)nc2c(=O)n(C)c(=O)nc1-2 | inactive
